PubChem BioAssay AID1159580 (chemical genetic matrix, 2015)
Several values for one entry are separate records, joined by “and”; a condition that tells them apart may be missing. Identical values can stand only once. Out of some 5,500 compounds screened, about 2,000 (36%) were called active. Another 18% or so got no clear call; they are omitted. No stated cut-off is given here; in the data, active means normalized growth mostly below about 0.91 (no sharp cut-off); inconclusive means no clear call, values can overlap the other calls; inactive means mostly above about 0.92. The list shows a part of the results.

Assay: chemical genetic growth profiling, strain panel (AID 1159580);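 further: tested at 20 µM; growth read once vehicle control cultures reached saturation at 30 °C; 1 = growth at the plate median or of vehicle wells; lower values mean less growth of the strain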
Conditions: S. cerevisiae deletion strains, growth OD

Measured: normalized growth

O=C(NCO)c1cccnc1
inactive: locus YAL013W, strain DEP1, active compounds read low 0.99 | locus YAL021C, strain ccr4, active compounds read low 1.02 | locus YAL026C, strain drs2, active compounds read low 1.01 | locus YAL030W, strain snc1, active compounds read low 1.01 | locus YBL061C, strain skt5, active compounds read low 1.01 | locus YBR009C, strain hhf1, active compounds read low 0.998 | locus YBR021W, strain FUR4, active compounds read low 1.04 | locus YBR023C, strain chs3, active compounds read low 1 | locus YBR171W, strain sec66, active compounds read low 1.03 | locus YBR229C, strain ROT2, active compounds read low 0.997 | locus YBR231C, strain swc5, active compounds read low 1 | locus YBR279W, strain paf1, active compounds read low 1.01 | locus YCL011C, strain gbp2, active compounds read low 1.01 | locus YCL016C, strain dcc1, active compounds read low 1.01 | locus YCL029C, strain bik1, active compounds read low 0.971 | locus YCL061C, strain MRC1, active compounds read low 0.999 | locus YCL069W, strain vba3, active compounds read low 1 | locus YCR088W, strain abp1, active compounds read low 1 | locus YDL005C, strain med2, active compounds read low 1 | locus YDL035C, strain GPR1, active compounds read low 0.985 | locus YDL040C, strain nat1, active compounds read low 1.01 | locus YDL074C, strain BRE1, active compounds read low 1 | locus YDL101C, strain DUN1, active compounds read low 0.99 | locus YDL134C, strain PPH21, active compounds read low 0.988 | locus YDL185W, strain tfp1, active compounds read low 1.01 | locus YDL192W, strain arf1, active compounds read low 0.987 | locus YDR001C, strain nth1, active compounds read low 1 | locus YDR069C, strain doa4, active compounds read low 0.999 | locus YDR101C, strain arx1, active compounds read low 0.991 | locus YDR137W, strain rgp1, active compounds read low 1.02 | locus YDR150W, strain NUM1, active compounds read low 0.98 | locus YDR159W, strain sac3, active compounds read low 1 | locus YDR162C, strain NBP2, active compounds read low 1 | locus YDR195W, strain ref2 0.993 | locus YDR297W, strain sur2, active compounds read low 1.01 | locus YDR318W, strain mcm21, active compounds read low 0.978 | locus YDR334W, strain swr1, active compounds read low 1.01 | locus YDR335W, strain msn5, active compounds read low 1.01 | locus YDR388W, active compounds read low 0.989 | locus YDR392W, strain spt3, active compounds read low 0.893 | locus YDR502C, strain sam2, active compounds read low 0.996 | locus YEL003W, strain gim4, active compounds read low 1.01 | locus YEL037C, strain rad23, active compounds read low 1.02 | locus YEL061C, strain CIN8 (second series), active compounds read low 1.01 | locus YEL061C, strain CIN8, active compounds read low 0.996 | locus YER015W, strain faa2, active compounds read low 1 | locus YER016W, strain bim1, active compounds read low 1.01 | locus YER110C, active compounds read low 0.97 | locus YER111C, strain swi4, active compounds read low 1 | locus YER155C, strain BEM2 (second series), active compounds read low 1.01 | locus YER155C, strain BEM2, active compounds read low 0.996 | locus YER167W, strain BCK2, active compounds read low 0.982 | locus YFR010W, strain ubp6, active compounds read low 1.01 | locus YGL078C, strain dbp3, active compounds read low 0.979 | locus YGL086W, strain mad1, active compounds read low 0.983 | locus YGL167C, strain pmr1, active compounds read low 1.01 | locus YGL173C, strain kem1, active compounds read low 1.01 | locus YGL227W, strain vid30, active compounds read low 1 | locus YGL240W, strain doc1, active compounds read low 0.988 | locus YGL248W, strain PDE1, active compounds read low 0.994 | locus YGL253W, strain hxk2, active compounds read low 1.01 | locus YGR078C, strain PAC10, active compounds read low 0.995 | locus YGR135W, strain pre9, active compounds read low 1.02 | locus YGR229C, strain SMI1, active compounds read low 1.01 | locus YGR252W, strain gcn5, active compounds read low 1.01 | locus YHR013C, strain ard1, active compounds read low 0.984 | locus YHR027C, strain rpn1, active compounds read low 1.01 | locus YHR030C, strain SLT2, active compounds read low 0.984 and 0.995 | locus YHR079C, strain IRE1 (second series), active compounds read low 0.989 | locus YHR079C, strain IRE1, active compounds read low 0.992 | locus YHR094C, strain hxt1, active compounds read low 0.982 | locus YHR129C, strain ARP1, active compounds read low 0.994 | locus YHR142W, strain chs7, active compounds read low 1.02 | locus YHR200W, strain rpn10, active compounds read low 0.981 | locus YIL066C, strain RNR3, active compounds read low 0.98 | locus YIL073C, strain SPO22, active compounds read low 0.894 | locus YIL125W, strain kgd1, active compounds read low 0.975 | locus YIR030C, strain dcg1, active compounds read low 0.992 | locus YJL092W, strain hpr5, active compounds read low 1.01 | locus YJL095W, strain BCK1 (second series), active compounds read low 1 | locus YJL095W, strain BCK1, active compounds read low 1.01 and 0.998 | locus YJL115W, strain asf1, active compounds read low 1 | locus YJL129C, strain trk1, active compounds read low 1.01 | locus YJL134W, strain LCB3, active compounds read low 0.988 | locus YJL154C, strain vps35, active compounds read low 1 | locus YJL164C, strain tpk1, active compounds read low 0.998 | locus YJL166W, strain qcr8, active compounds read low 1.01 | locus YJL168C, strain set2, active compounds read low 0.982 | locus YJL187C, strain SWE1 (second series), active compounds read low 0.982 | locus YJL187C, strain SWE1, active compounds read low 1 | locus YJR043C, strain POL32, active compounds read low 0.983 | locus YJR066W, strain TOR1, active compounds read low 0.906
